In all, about 370,000 compounds went through this assay and about 2,100 (0.57%) were called active.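 The calls were made as follows: active = inhibition above mean plus 3 SD of compounds lying within the high and low control bounds (cut at about 19% in these data); inactive = the rest.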 The list comes from a sample in which actives are over-represented; it also holds similar structures and randomly drawn compounds.
Each molecule was assayed against Group 3 secretory phospholipase A2 (Homo sapiens) (UniProt Q9NZ20) (assay: human group III sPLA2 inhibitors, primary screen, biochemical, QFRET, BODIPY PC-A2 liposome substrate (AID 743126;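 also: 0% = median of test compound wells and 100% = no enzyme DMSO wells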)). Details: QFRET BODIPY PC-A2 liposome hydrolysis, fluorescence; at 12.2 µM; stronger effect = higher value.
Chain of Group 3 secretory phospholipase A2 (Homo sapiens) (Q9NZ20 whole entry, looked up): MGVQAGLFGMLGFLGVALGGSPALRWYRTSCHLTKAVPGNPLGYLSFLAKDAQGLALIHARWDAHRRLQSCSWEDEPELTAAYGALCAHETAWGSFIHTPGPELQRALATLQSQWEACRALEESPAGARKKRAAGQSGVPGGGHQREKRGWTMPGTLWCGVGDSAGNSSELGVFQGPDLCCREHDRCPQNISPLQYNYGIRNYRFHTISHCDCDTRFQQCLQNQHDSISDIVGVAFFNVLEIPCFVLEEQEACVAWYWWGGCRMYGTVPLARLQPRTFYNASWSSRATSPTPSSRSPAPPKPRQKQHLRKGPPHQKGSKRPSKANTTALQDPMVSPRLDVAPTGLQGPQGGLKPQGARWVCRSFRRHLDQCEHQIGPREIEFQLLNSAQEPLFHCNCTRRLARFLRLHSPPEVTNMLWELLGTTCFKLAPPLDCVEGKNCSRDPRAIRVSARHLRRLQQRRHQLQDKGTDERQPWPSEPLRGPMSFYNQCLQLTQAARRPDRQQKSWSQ

Structure (SMILES) | inhibition
COc1ccnc(NC(=S)N2CCN(c3ncc(C(F)(F)F)cc3Cl)CC2)c1 | 23.3% (active)
Cc1cccc(C(=O)Nc2c(-c3ccc(F)cc3)nc3ncccn23)c1 | -0.59% (inactive)
CC(NC(=O)COC(=O)Cn1cc(C(F)(F)F)ccc1=O)c1ccccc1 (stereo not given) | 19.8% (active)
O=C(COC(=O)/C=C/c1nc2ccccc2s1)Nc1ccccc1Oc1ccccc1 | 8.15% (inactive)
CSc1ccc(NC(=O)N2CC(C)OC(C)C2)cc1 (stereo not given) | 10.2% (inactive)
Cc1cc(=O)[nH]c(SCC(=O)Nc2ccc(F)cc2F)n1 | -0.22% (inactive)
C=CCN1[C@H](CC(C)C)COc2cccc(N3CCCC3)c2S1(=O)=O | 10% (inactive)
CC(=O)N1CCN(c2ccccc2NC(=S)NC(=O)c2cc3ccccc3o2)CC1 | 3.86% (inactive)
Cc1[nH]c(N)nc(=S)c1CCCNc1ccccc1 | 23.8% (active)
COc1ccc(Cl)cc1C(=O)NNC(=S)NC1CCCC1 | 26.5% (active)
CN(C)[C@H]1CCN(c2cccc3c2S(=O)(=O)N2CC[C@H](C2)O3)C1 | -0.04% (inactive)
CCCC1CCC2(CCCN2CCOC(=O)NCc2ccccc2)CC1 (stereo not given) | 0.68% (inactive)
Clc1ccc(-n2c(SC/C=C/c3ccccc3)nnc2-c2ccco2)cc1 | -11.5% (inactive)
Cc1c(C(=O)N/N=C/c2ccccc2)[nH]c2c([N+](=O)[O-])cccc12 | 21.8% (active)
O=C1CC(c2ccc3c(c2)OCO3)N=C2N(CC3CC3)C/C(=C/c3ccccc3)N12 (stereo not given) | -10.4% (inactive)
Cc1ccccc1NC(=O)Cn1nnc(-c2ccccc2F)n1 | -6.88% (inactive)
COc1ccc(Cn2ccc3ccc(-c4ccc5ccn(Cc6ccccc6C)c5c4)cc32)cc1 | 3.9% (inactive)
CN(C)c1ccc(NC(=O)NC2CCCCN(Cc3ccc(Cl)cc3)C2=O)cc1 (stereo not given) | 20.4% (active)
CCCCOCCCNC(=O)C[C@H]1C[C@@]2(C(=O)OC)C(=C[C@H](C(C)(C)C)O[C@@H]2C)N(CCc2ccc(OC)c(OC)c2)C1=O | -14.2% (inactive)
O=C(c1ccccc1)c1ccc(-c2ccccc2C(=O)NC2CCCCN(Cc3ccc(Cl)cc3)C2=O)cc1 (stereo not given) | -1.89% (inactive)
Cc1ccc(-n2c(SCC(=O)Nc3cccc4ccccc34)nnc2-c2ccccn2)cc1 | -5.54% (inactive)
CCC(NC(=O)C1C2C=CC3(CN(Cc4ccccc4)C(=O)C13)O2)c1ccccc1 (stereo not given) | -3.46% (inactive)
O=C(Cc1c(Cl)cccc1Cl)NC1CC1 | 2.07% (inactive)

Structure (SMILES) | inhibition
COc1ccc(Cl)cc1C(=O)NNC(=O)c1nc2nc(C)cc(C)n2n1 | 5.45% (inactive)
CNC(=S)N/N=C/c1ccc(OCc2ccccc2)c(Br)c1 | 0.16% (inactive)
NC(c1csc(NC(=O)Nc2cccc(C(F)(F)F)c2)n1)C1CCCCC1 (stereo not given) | 6.78% (inactive)
COC(CNC(=O)[C@H](Cc1ccccc1)NC1(C(=O)NC2CCCCC2)CCCCC1)OC | -3.08% (inactive)
O=C(Nc1ccccc1)N1CCN(Cc2nc3ccccc3c(=O)[nH]2)CC1 | 7.43% (inactive)
CC(C)(C)c1cc2cccnc2n1Cc1cccc(F)c1 | 20.9% (active)
O=C(N/N=C/c1cc(Cl)cc([N+](=O)[O-])c1O)C(O)(c1ccccc1)c1ccccc1 | 21.2% (active)
COc1ccc(-n2c(SCC(=O)NC3CCCC3)nnc2-c2ccncc2)cc1 | 12.7% (inactive)
O=C(/C=C/c1c(Cl)cccc1Cl)NCc1ccccc1 | 20% (active)
O=C(OC12CC3CC(CC(C3)C1)C2)c1ccc(NCc2cc(O)ccc2O)cc1 | 42.5% (active)
O=C(CSc1nc2ccccc2n1Cc1ccccc1Cl)N/N=C\c1c[nH]c2ccccc12 | -20.9% (inactive)
CC(C)(C)C(=O)c1c(N)[nH]c(C(=O)c2ccccc2)c1-c1ccc(F)cc1 | 5.32% (inactive)
C=CCN1C(=O)[C@@H](CC(=O)NCC2CCCCC2)[C@]2(C(=O)OC)CCCCC=C12 | -6.71% (inactive)
CC(c1ccc(N)cc1)c1cn(C)c2ccccc12 (stereo not given) | 13.1% (inactive)
Cc1cc(C(=O)NN=C/C=C/c2ccco2)n[nH]1 | 13% (inactive)
COC(=O)[C@]12C[C@H](CC(=O)NCc3ccccc3)C(=O)N(CCC3=CCCCC3)C1=C[C@H](C(C)C)O[C@@H]2C1CC1 | -0.06% (inactive)
COP(=O)(O)CNC(=O)OCc1ccccc1 | 2.13% (inactive)
COc1cccc(CNC(=O)CCN2C(=S)NC(C)(C)CC2C)c1 (stereo not given) | 6.8% (inactive)
O=C(CSc1nnc(-c2cccs2)n1Cc1ccco1)c1ccc2c(c1)OCO2 | -35.9% (inactive)
COc1ccc(OCC(=O)NCCc2ccc(S(N)(=O)=O)cc2)cc1 | 0.5% (inactive)
O=C(OC12CCCN(C1)/C(=C/c1ccccc1)C2)c1ccco1 (stereo not given) | 4.15% (inactive)
CCCCNC(=O)c1ccc(-n2c(=S)[nH]c3ccccc3c2=O)cc1 | 4.64% (inactive)
C=CC[n+]1c(-c2ccc(C)cc2)csc1NNC(=O)Nc1ccccc1 | 2.33% (inactive)

Structure (SMILES) | inhibition
COC(=O)C1CN(CC(C)C)CCS(=O)(=O)N1Cc1ccc(F)cc1 (stereo not given) | 5.81% (inactive)
O=C(CSc1nnc(-c2ccccc2)n1Cc1ccco1)Nc1ccccc1-c1ccccc1 | -10.1% (inactive)
Cc1ccc(-n2c(SCC(=O)Nc3ccc(S(=O)(=O)Nc4nccs4)cc3)nnc2-c2cccnc2)cc1 | -21.7% (inactive)
S=c1[nH]nc(-c2ccco2)n1/N=C/c1ccccc1 | 19.3% (active)
CN1[C@H](Cc2ccccc2)COc2cccc(N3CCSCC3)c2S1(=O)=O | -2.69% (inactive)
CCN(CC)C(=O)CC[C@@H]1CC[C@]2(CCCN(S(=O)(=O)C3CCCCC3)C2)O1 | 11.9% (inactive)
COc1cccc(CNC(=O)C2CCN(S(=O)(=O)c3cccc4cccnc34)CC2)c1 | -1% (inactive)
NC(=O)C1(Nc2ccc(-c3ccccc3)cc2)CCCC1 | 0.79% (inactive)
Cc1cc(=O)n(C)c(=O)n1CCCNc1ccccc1 | -0.01% (inactive)
O=C(CCc1c[nH]c2ccccc12)NCCOc1ccccc1 | -37% (inactive)
C=CCNc1scc(-c2ccccc2)[n+]1CC=C | 20.2% (active)
Cc1ccccc1CS(=O)(=O)Cc1ccc(C(=O)Nc2ccc(Cl)cc2)o1 | -4.56% (inactive)
Cc1ccccc1NC(=O)C1CCN(c2ncccn2)CC1 | 19.5% (active)
CC(=O)NC(c1cccs1)c1cc(Br)c2cccnc2c1O (stereo not given) | 22% (active)
CCOC(=O)[C@]12CCCC=C1N(Cc1ccc(OC)cc1)C(=O)[C@@H]2CC(=O)N1CCOCC1 | 3.77% (inactive)
C/C(=N\Nc1ccc(Cl)nn1)c1ccccc1O | 23.4% (active)
O=C(Nc1cc(Cl)cc(Cl)c1)OCCN1CCCC12CCC(c1ccccc1)CC2 (stereo not given) | -8.41% (inactive)
CCCCn1c(=S)[nH]c2ncccc2c1=O | 2.69% (inactive)
COc1ccc(C(=O)NCCSc2ccccc2C)cc1 | -6.45% (inactive)
CCOC(=O)C(=Cc1ccccc1)C(=O)c1ccccc1 | 8.51% (inactive)
CCNC(=S)Nc1ccc(OC(F)(F)F)cc1 | 20.4% (active)
C=CCn1c(-c2ccc3[nH]c(C)c(C)c3c2)n[nH]c1=S | -0.35% (inactive)
C#CCCCc1nc2ccccc2c(=O)n1N | 21.1% (active)

Structure (SMILES) | inhibition
Cc1cccc(NC(=S)NCc2ccc3[nH]c4c(c3c2)CCCC4)c1 | -9.81% (inactive)
O=C(CN1CCN(c2ccc(O)cc2)CC1)Nc1ccc(-c2ccccc2)cc1 | 2.26% (inactive)
CC(C)c1ccc(NC(=S)NC2CC3C=CC2C3)cc1 (stereo not given) | 0.31% (inactive)
COc1ccc(S[C@]2(C(=O)N(C)C)CC(=O)N(c3ccc(OC)cc3)[C@@H]2c2ccc(OC)cc2)cc1 | -13.3% (inactive)
Cc1nn(C)c(C(=O)NNC(=S)NC2CCCCC2)c1Cl | 4.69% (inactive)
CN(CCc1ccccc1)C(=O)Cn1nc(-c2ccccc2)ccc1=O | 4.61% (inactive)
COc1ccc(-n2c(COc3ccccc3)nnc2SCC(=O)Nc2ccc3c(c2)OCO3)cc1 | -23.7% (inactive)
Cc1cc(C)n2ncc(C(=O)Nc3ccc4c(c3)OCCO4)c2n1 | 0.96% (inactive)
COc1ccccc1OCc1nnc(SCC(N)=O)n1-c1ccccc1 | 1.71% (inactive)
Cc1ccc(C(=O)NC23CC4CC(CC(C4)C2)C3)c(Cl)c1 | 15.2% (inactive)
COc1cc(NS(=O)(=O)c2ccc3ccccc3c2)c2ncccc2c1 | 23.8% (active)
CCc1c(Nc2ccccc2C)nc(N)[nH]c1=O | 8.22% (inactive)
COc1ccccc1C(=O)NC1CCCCN(C(C)C)C1=O (stereo not given) | 12.1% (inactive)
CC(C)CNC(=S)NNC(=O)c1nn(C)cc1Cl | 17.9% (inactive)
CCOC(=O)[C@]12CCCC3=C1N(CCC3)C(=O)[C@@H](CC(=O)NCc1cccs1)C2 | -0.88% (inactive)
O=[N+]([O-])c1cc([N+](=O)[O-])c2cccnc2c1O | 2.18% (inactive)
CCC(C)[C@@H](C(=O)OC)N(CCc1cn(Cc2ccccc2)nn1)S(=O)(=O)c1ccccc1Br (stereo not given in full) | -21.7% (inactive)
O=C(CN1CCC(NC(=O)NCc2ccccc2)CC1)Nc1ccc2c(c1)OCCO2 | 4.02% (inactive)
CCn1c2ccccc2c2cc(NC(=O)CSc3nnc(-c4ccccc4)n3-c3ccc(C)cc3)ccc21 | -1.34% (inactive)
CC(=O)c1cc(C#N)c(N2CC(C)OC(C)C2)nc1C (stereo not given) | 10.2% (inactive)
C/C(Cc1ccccc1)=N\NC(=O)CNC(=O)c1ccc2c(c1)OCCO2 | -4.8% (inactive)

From PubChem BioAssay AID743126 (The Scripps Research Institute Molecular Screening Center, 2013)
